# Measured values published in PubChem BioAssay AID504454 (NMMLSC, 2011).
# Among all 340,000 compounds or so, about 1,400 (0.41%) were called active. The sample holds actives, similar compounds and a random draw of the others, so the mix is not that of the screen.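 How the source made its calls: active means response above a set limit, near 3 SD of response in nonfluorescent compounds (cut at about 42% in these data); inactive means the rest.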
# Target: Beta-2 adrenergic receptor (Homo sapiens) (UniProt P07550)
# Experiment: agonist-induced loss of surface beta2AR – cell-based, FAP fluorogen, flow cytometry, primary screen (AID 504454)
# Conditions: Am2.2-beta2AR cells, FAP receptor internalization, hits give high values, concentration not given here
# Beta-2 adrenergic receptor (Homo sapiens), sequence (P07550 whole entry, looked up): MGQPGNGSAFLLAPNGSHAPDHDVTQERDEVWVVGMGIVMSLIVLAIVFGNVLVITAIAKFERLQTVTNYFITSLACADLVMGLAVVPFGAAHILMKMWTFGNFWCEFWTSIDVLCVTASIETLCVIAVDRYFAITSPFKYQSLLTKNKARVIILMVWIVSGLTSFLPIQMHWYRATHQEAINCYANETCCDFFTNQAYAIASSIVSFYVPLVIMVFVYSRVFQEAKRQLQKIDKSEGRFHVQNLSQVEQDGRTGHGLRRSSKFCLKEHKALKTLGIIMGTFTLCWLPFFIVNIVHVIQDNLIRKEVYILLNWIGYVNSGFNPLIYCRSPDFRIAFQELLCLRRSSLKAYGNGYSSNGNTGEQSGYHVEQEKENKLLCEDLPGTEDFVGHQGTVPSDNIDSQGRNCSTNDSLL
row,SMILES,response
1,COc1cccc(NC(=O)c2ccc3c(SCC(=O)O)c4c(nc3c2)CCCC4)c1,1.27% (inactive)
2,CCCn1c(N)c(C(=O)CSc2nnc3n2CCCCC3)c(=O)[nH]c1=O,-3.04% (inactive)
3,CCCN(CCc1ccccc1)C1CCc2c(O)cccc2C1 (stereo not given),56.8% (active)
4,CSCCNC(=O)c1ccc2nc(Cc3ccccc3F)oc2c1,1.28% (inactive)
5,Cc1ccc(Sc2cc(N3CCOCC3)nc(-c3ccccc3)n2)cc1,42.7% (active)
6,CN1CCN(C(CNS(=O)(=O)c2cccs2)c2cccnc2)CC1 (stereo not given),-2.41% (inactive)
7,O=S(=O)(Cc1cc(Sc2ccccc2)nc(-c2ccccc2)n1)c1ccccc1,7.22% (inactive)
8,CC(NC(=O)c1ccccc1)C(=O)Nc1ccccc1 (stereo not given),-0.42% (inactive)
9,CC1=NOC(=O)/C1=C\c1ccccc1,10.9% (inactive)
10,O=C(NCCCn1ccnc1)Nc1ccc(Cl)cc1Cl,-0.95% (inactive)
11,CC1=C(C)CC(C(=O)NNC(=O)c2csc3c2CCC(C(C)(C)C)C3)C(C(=O)O)C1 (stereo not given),61% (active)
12,CCCCNC(=S)NNC(=O)c1cc(C)on1,8.38% (inactive)
13,CCCC(=O)Nc1nnc(CC(=O)OCC)s1,8.2% (inactive)
14,N#Cc1cccc(NC(=O)COC(=O)c2ccccc2C(=O)c2ccc(Cl)c([N+](=O)[O-])c2)c1,46.3% (active)
15,N#CC1(NC(=O)COc2ccc3oc4ccccc4c3c2)CCCCC1,-4.35% (inactive)
16,COc1ccc(OC(C)C(=O)Nc2cccnc2)cc1 (stereo not given),-1.88% (inactive)
17,CCCN(Cc1cc2cccc(C)c2[nH]c1=O)S(C)(=O)=O,9.7% (inactive)
18,COC(=O)c1c(NC(=O)C2CC(C)=C(C)CC2C(=O)O)sc2c1CCCCC2 (stereo not given),4.27% (inactive)
19,COc1ccc(C2c3ccc(O)cc3Oc3ncn(CCCO)c(=N)c32)cc1OC (stereo not given),-10.4% (inactive)
20,CS(=O)(=O)N1CCN(CC(=O)NC2CCCC2)CC1,-2.25% (inactive)

row,SMILES,response
1,CCOC(=O)c1cnc(SCC(=O)Nc2ccccc2C(=O)OC)nc1N,2.55% (inactive)
2,Cc1cc(N2CCOCC2)nc(-c2ccc(Br)cc2)n1,-1.94% (inactive)
3,O=C(Nc1ccccc1Cl)/C(Cl)=C(\Cl)S(=O)c1ccccc1 (stereo not given),56.9% (active)
4,COc1ccc(C2=Nn3c(nnc3-c3ccccc3OC)SC2)cc1OC1CCCC1,29.8% (inactive)
5,COc1ccc(NC(=O)c2sc3nc(C)nc(N4CCN(c5ccccn5)CC4)c3c2C)c(OC)c1,16.2% (inactive)
6,CC(C)(C)OC(=O)N1CCC(NC(=O)c2[nH]cnc2C(=O)N[C@@H](Cc2ccccc2)C(=O)OCc2ccccc2)CC1,78.6% (active)
7,O=[N+]([O-])c1ccc(NC(=S)N2CCN(c3ccccn3)CC2)cc1,-2.61% (inactive)
8,CS(=O)(=O)NCc1ccc(C(=O)NCc2ccccc2)cc1,-3.96% (inactive)
9,COCC1CCN(C(=O)CCc2nnc(C3(c4ccc(Cl)cc4)CCC3)o2)C1 (stereo not given),-4.25% (inactive)
10,CSCC(=O)N1CCCC(C(=O)c2cc(F)ccc2F)C1 (stereo not given),-14.2% (inactive)
11,CCc1cc(-c2nnc(SCC(=O)NC3CC3)n2C)cs1,-9.66% (inactive)
12,COc1ccc(CCC(=O)c2ccc(OC)cc2)cc1,-1.6% (inactive)
13,NC(=O)C1(N2CCCC2)CCN(Cc2ccccc2)CC1,-1.07% (inactive)
14,CCN(CC)C(=O)CSc1nnc(CNc2ccc(F)cc2)n1Cc1ccco1,-1.42% (inactive)
15,CCCN(CCC)S(=O)(=O)c1ccc(C(=O)NNC(=O)c2cc(OC)c(OC)c(OC)c2)cc1,4.58% (inactive)
16,Cc1n[nH]c(=O)c2c1nnn2Cc1ccc(F)cc1,2.64% (inactive)
17,O=C(COc1ccccc1F)Nc1nc(-c2ccccn2)cs1,-6.34% (inactive)
18,O=C(/C=C/Sc1ncn[nH]1)c1ccc(Cl)cc1,78.1% (active)
19,Cc1ccc(S(=O)(=O)NCCc2nnc3ccc(SCc4cccnc4)nn23)cc1,-8.28% (inactive)
20,CCCOCC(O)CC(CC)C(=O)NNC(=S)Nc1ccccc1 (stereo not given),2.14% (inactive)

row,SMILES,response
1,O=C(/C=C/c1ccc(Cl)cc1Cl)c1cccnc1,6.98% (inactive)
2,COc1ccc(CCNC(=O)C2CCCN(S(=O)(=O)c3ccc(OC)cc3)C2)cc1 (stereo not given),-1.09% (inactive)
3,CC1Cc2ccccc2N1C(=O)Cn1cnc2ccccc2c1=O (stereo not given),6.28% (inactive)
4,Cc1ccccc1NC(=O)C(C)OC(=O)CCC(=O)N(CC(C)C)c1c(N)n(CC(C)C)c(=O)[nH]c1=O (stereo not given),-6.93% (inactive)
5,O=C(NCC1CC1)c1onc(CSc2ccccc2)c1C(=O)NCC1CC1,-4.02% (inactive)
6,COC(=O)c1ccc(C23CC4(C2)[C@H](CN(Cc2cccnc2)[C@@H]4c2ccccc2)C3c2ccc(Cl)nc2)cc1 (stereo not given in full),5.54% (inactive)
7,O=C(/C=C/c1ccc(Cl)c([N+](=O)[O-])c1)c1cccnc1,77.9% (active)
8,COc1ccc(NC(=O)CN(C)C(=O)c2cccc(S(=O)(=O)N3CCN(c4ccccc4)CC3)c2)cc1,6.13% (inactive)
9,CCn1c(SCC(=O)NNC(=O)c2ccc(OC)cc2)nnc1C(C)C,76.2% (active)
10,COc1ccc(Cl)cc1NC(=O)CN1CCN(C(=O)N2CCOCC2)CC1,1.88% (inactive)
11,Cc1ccc(NC(=O)CN(C)C(=O)Cn2nnc(-c3ccccc3)n2)cc1,-5.12% (inactive)
12,COCc1cc(C)nc2sc(C(=O)NC3CCCCC3)c(N)c12,-21.3% (inactive)
13,CCn1c(SCC(=O)NC2CC2)nnc1-c1ccccn1,-5.81% (inactive)
14,CCN(CC)c1ccc(C(=O)OCC(=O)c2ccco2)cc1,4.24% (inactive)
15,CC(C)(C)OC(=O)CNC(=O)c1[nH]cnc1C(=O)N[C@@H](Cc1ccccc1)C(=O)OCc1ccccc1,10.2% (inactive)
16,C#CCOCCOCCOCCNc1nc(N2CCN(C(=O)Cn3cc(CCO)nn3)CC2)nc(N2CCN(C(=O)Cn3cc(CCCN=C(N)N)nn3)CC2)n1,6.34% (inactive)
17,COC(=O)c1ccccc1NC(=O)C1CCN(S(=O)(=O)c2cc(OC)ccc2OC)CC1,4.15% (inactive)
18,COc1ccc(CCNC(=O)C(=O)Nc2ccc3nc4n(c(=O)c3c2)CCCCC4)cc1OC,-7.18% (inactive)
19,COCCn1c(C)cc(C(=O)CSc2nnc(C3CC3)n2C2CC2)c1C,6.93% (inactive)
20,CCOCCCNC(=O)c1c[nH]c2cc(C)ccc2c1=O,-5.06% (inactive)
